Experimental data published in PubChem BioAssay (EPA / NIEHS).
Values joined by “and” are separate entries in the source; they are usually repeats but may differ in a detail not shown here. Identical values can stand only once. Results filed as inconclusive are left out. Where a structure was tested more than once in an assay, its records may differ in their call. Active and inactive are the calls of the source. Rule for the calls: active = hit-call score of the fitted dose curve at least 0.9, where 1 is the maximum; inconclusive = response in the unintended direction; inactive = score below 0.9.

Tests used:
[1] = TOX21_p53_BLA_p3_viability: Viability Assessment in the Tox21 HCT-116 p53 Agonism Beta-lactamase Assay, Phase 3 (AID 2283593);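 note: cells exposed to compound for 16 h before reading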
Procedure, shortened: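 HCT-116 cells (4000/well) rested 5 h at 37C, then got DMSO compounds by pin tool (217-fold dilution) for 16 h at 37C, 5% CO2. After the bla read, CellTiter-Glo was added and luminescence read at 30 min, room temperature.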

[2] = biological target: Cellular tumor antigen p53 (Homo sapiens) (UniProt P04637); assay: TOX21_p53_BLA_p3_ratio: Tox21 HCT-116 p53 Agonism Beta-lactamase Assay, Ratio, Phase 3 (AID 2283596)
Procedure, shortened: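 HCT116 p53-bla cells (4000/well) given compound in DMSO (217-fold dilution) after 5 h, incubated 16 h at 37C. CCF4-AM substrate 2 h at room temperature; 460/530 nm emission ratio, gain fitted against DMSO.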

[3] = TOX21_p53_BLA_p4_viability: Viability Assessment in the Tox21 HCT-116 p53 Agonism Beta-lactamase Assay, Phase 4 (AID 2283597);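 note: hits lower the luminescence signal meaning cytotoxicity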
Procedure, shortened: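 HCT116 p53-bla cells (4000/well) rested 5 h at 37C, then received compounds in DMSO (217-fold dilution) for 16 h at 37C, 5% CO2. CellTiter-Glo was added after the CCF4-AM read, and luminescence was read after 30 min at room temperature.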

[4] = biological target: Cellular tumor antigen p53 (Homo sapiens) (UniProt P04637); assay: TOX21_p53_BLA_p5_ratio: Tox21 HCT-116 p53 Agonism Beta-lactamase Assay, Ratio, Phase 5 (AID 2283599)
Procedure, shortened: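 HCT-116 cells carrying a p53-inducible beta-lactamase reporter were seeded at 4000 cells/well and dosed after 5 h with compound in DMSO (217-fold dilution). After 16 h at 37C, CCF4-AM substrate was added for 2 h, and the 460/530 nm emission ratio was scored as gain-of-signal versus DMSO.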

[5] = biological target: Cellular tumor antigen p53 (Homo sapiens) (UniProt P04637); assay: TOX21_p53_BLA_p4_ratio: Tox21 HCT-116 p53 Agonism Beta-lactamase Assay, Ratio, Phase 4 (AID 2283601)
Procedure, shortened: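 HCT116 cells carrying an inducible beta-lactamase reporter were plated at 4000 cells/well, rested 5 h, then exposed to compounds in DMSO (217-fold dilution) for 16 h at 37C. CCF4-AM substrate was loaded 2 h at room temperature; 460/530 nm emission ratio scored gain-of-signal versus DMSO.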

[6] = Tanguay_ZF_120hpf_MORT_legacy: (Legacy) Oregon State University Tanguay Lab 120 Hour Post-fertilization zebrafish Assay for Mortality (AID 2283633);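 for AC50: fitted as increase in binary mortality versus DMSO negative control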
Procedure, shortened: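 Dechorionated Tropical 5D wild-type zebrafish embryos, one per well from 6 hpf, were statically exposed at 28C in the dark until 120 hpf (0.64% DMSO final). Mortality was scored as present/absent by brightfield microscopy, fitted positively versus DMSO.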

[7] = Tanguay_ZF_120hpf_AXIS_legacy: (Legacy) Oregon State University Tanguay Lab 120 Hour Post-fertilization zebrafish Assay for Body Axis Malformation (AID 2283635);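 for AC50: potency for an increased fraction of larvae scored with body axis malformation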
Procedure, shortened: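 Tropical 5D wild-type zebrafish embryos, dechorionated with pronase at 4 hpf, were placed singly in wells at 6 hpf and exposed statically to test chemical (0.64% DMSO final) at 28C until 120 hpf, then scored by brightfield for body axis defects.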

[8] = Tanguay_ZF_120hpf_YSE_legacy: (Legacy) Oregon State University Tanguay Lab 120 Hour Post-fertilization zebrafish Assay for Yolk Sac Edema (AID 2283634);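 for AC50: actives raise the incidence of yolk sac edema above the DMSO baseline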
Procedure, shortened: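 Tropical 5D wild-type embryos, dechorionated with pronase at 4 hpf, were exposed singly from 6 hpf to 120 hpf under static, sealed, dark conditions at 28C with 0.64% DMSO final. Yolk sac edema was scored present/absent by brightfield microscopy.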

[9] = TOX21_p53_BLA_p5_viability: Viability Assessment in the Tox21 HCT-116 p53 Agonism Beta-lactamase Assay, Phase 5 (AID 2283600)
Procedure, shortened: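 Cells were plated at 4000/well, rested 5 h at 37C, then given compounds in DMSO (217-fold dilution) for 16 h at 37C, 5% CO2. Following the CCF4-AM beta-lactamase read, CellTiter-Glo was added and luminescence was read after 30 min at room temperature.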

Measured: AC50

Sequence of Cellular tumor antigen p53 (Homo sapiens) (P04637 whole entry, looked up): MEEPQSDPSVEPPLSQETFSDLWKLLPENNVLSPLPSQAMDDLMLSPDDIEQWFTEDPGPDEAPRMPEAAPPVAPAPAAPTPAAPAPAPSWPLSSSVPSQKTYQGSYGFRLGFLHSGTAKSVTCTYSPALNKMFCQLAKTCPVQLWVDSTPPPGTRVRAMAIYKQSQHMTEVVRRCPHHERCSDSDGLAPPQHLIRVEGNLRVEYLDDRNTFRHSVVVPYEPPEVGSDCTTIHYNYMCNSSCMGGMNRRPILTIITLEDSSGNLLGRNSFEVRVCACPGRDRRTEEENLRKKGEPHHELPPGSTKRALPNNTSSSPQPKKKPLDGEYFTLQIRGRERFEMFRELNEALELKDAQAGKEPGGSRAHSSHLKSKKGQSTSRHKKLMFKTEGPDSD

CC[C@H](NC(=O)c1cc(F)ccc1NS(=O)(=O)c1cccc2cccnc12)c1ccccc1
active: [5] 67.2 µM
not listed: [8] | [9]
inactive: all other assays above

CC(C)(O)c1ccc(CNC(=O)c2cccnc2Oc2ccc3nonc3c2)cc1
not listed: [1] | [3] | [9]
inactive: all other assays above

Cc1ccc(C(C)C)cc1
not listed: [9]
inactive: all other assays above

NC(=O)c1nc(-c2cccc(-c3cc(F)ccc3OCC(F)(F)C(F)(F)F)c2)n[nH]1
active: [2] 87.4 µM | [3] 70.5 µM | [4] 86.6 µM | [9] 72.7 µM | [5] 86.3 µM | [8] 26.8 µM | [7] 25.9 µM
inactive: [6]

CCCCCCCCCCCC[N+](C)(C)C
active: [2] 21 µM and 16 µM and 46.1 µM | [3] 83.2 µM and 46 µM and 46.1 µM | [4] 33.3 µM | [5] 37.4 µM and 17.3 µM and 46.4 µM
inactive: [4] | [6] | [8] | [7]

COc1cccc([C@H](O)C2CCN(CCc3ccc(F)cc3)CC2)c1OC
active: [8] 44.9 µM | [7] 34 µM
not listed: [2] | [5]
inactive: all other assays above

CN1C(=O)CC[C@H]1c1cccnc1
not listed: [3] | [4] | [9]
inactive: all other assays above

CCCCOC(=O)CC(CC(=O)OCCCC)(OC(C)=O)C(=O)OCCCC
not listed: [1] | [4]
inactive: all other assays above

CC(C)(C)c1csc(-c2cc3cc(OCc4ccccc4CC(=O)O)ccc3o2)n1
active: [2] 27.9 µM | [3] 46.1 µM | [4] 47 µM | [5] 49.9 µM | [6] 25.9 µM
inactive: [8] | [7]

Cc1cc2c(cc1C(F)(F)F)N(C(=O)Nc1ccc(Oc3cccnc3C)nc1)CC2
not listed: [1] | [4] | [9]
inactive: all other assays above

OC12N=C(c3ccccc3)SC1Cc1cc(Cl)ccc12 (centres undefined)
inactive: [4] | [6]
active: [3] 66.6 µM | [5] 86.6 µM | [8] 47.3 µM | [7] 50 µM

CC(C)(C)c1cc(/C=C2\SC(N)=NC2=O)cc(C(C)(C)C)c1O
inactive: [1] | [2] | [8]
active: [3] 84.4 µM | [4] 90.1 µM | [5] 62.3 µM | [6] 25.5 µM

COc1ccc2cc(S(=O)(=O)N[C@H](CC(=O)N[C@H](Cc3ccc(CN4[C@H](C)CCC[C@@H]4C)cc3)C(=O)N(C)C(C)C)c3ccc4c(c3)OCO4)ccc2c1
active: [1] 84.8 µM | [3] 60.6 µM | [4] 71.9 µM | [5] 72.1 µM
inactive: [2] | [6] | [8] | [7]

CN(C)c1ccc(C(=C2C=CC(=[N+](C)C)C=C2)c2ccc(N(C)C)cc2)cc1
active: [2] 9.02 µM and 31.5 µM and 8.23 µM | [3] 28.8 µM and 20.6 µM and 14.3 µM | [4] 47.3 µM and 34 µM and 25.4 µM | [9] 46.1 µM and 27 µM and 14.5 µM | [5] 52.5 µM and 51.7 µM and 30.8 µM | [6] 0.577 µM
inactive: [7]

CC(O)CC(C)(C)O (centres undefined)
not listed: [1]
inactive: all other assays above

CCCC(=O)OCCC(C)C
not listed: [1] | [5]
inactive: all other assays above

CN(C)C(=O)C1(N2CCCCC2)CCN(CC[C@@]2(c3ccc(Cl)c(Cl)c3)CN(C(=O)c3ccccc3)CCO2)CC1
inactive: [8] | [7]
active: [2] 82.3 µM | [3] 34 µM | [4] 82 µM | [9] 74.6 µM | [5] 48.5 µM | [6] 16.4 µM

Cc1ccc2oc(CN(Cc3ccccc3)C(=O)Nc3c(F)cc(F)cc3F)c(-c3ccc(Cl)cc3)c2c1
not listed: [1] | [9]
inactive: all other assays above

O=C(OCCCCCCOC(=O)c1ccccc1)c1ccccc1
not listed: [1] | [2] | [9]
inactive: all other assays above

CC[C@@H]1C[C@H](N(Cc2cc(C(F)(F)F)cc(C(F)(F)F)c2)C(C)=O)c2cc(C(F)(F)F)ccc2N1C(=O)OC(C)C
not listed: [1]
inactive: all other assays above

Cc1cccc2ccccc12
not listed: [1] | [9]
inactive: all other assays above
